Hit rate of the full screen: of about 5,500 compounds, about 2,000 (36%) were called active. Another 18% or so got no clear call; they are omitted. No stated cut-off is given here; in the data, active means normalized growth mostly below about 0.91 (no sharp cut-off); inconclusive means no clear call, values can overlap the other calls; inactive means mostly above about 0.92. This is one part of the list.
Assay: chemical genetic growth profiling, strain panel (AID 1159580);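 further: tested at 20 µM; growth read once vehicle control cultures reached saturation at 30 °C; 1 = growth at the plate median or of vehicle wells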
Settings: growth OD

Measured: normalized growth

C=C[C@H]1CN2CC[C@H]1C[C@@H]2[C@H](O)c1ccnc2ccccc12
inactive: S. cerevisiae deletion strains, locus YKL009W, strain mrt4, stronger effect = lower value 0.976 | S. cerevisiae deletion strains, locus YKL068W, stronger effect = lower value 0.979 | S. cerevisiae deletion strains, locus YKL085W, strain MDH1 (second series), stronger effect = lower value 0.972 | S. cerevisiae deletion strains, locus YKL085W, strain MDH1, stronger effect = lower value 0.972 | S. cerevisiae deletion strains, locus YKL160W, strain elf1, stronger effect = lower value 0.991 | S. cerevisiae deletion strains, locus YKL190W, strain CNB1, stronger effect = lower value 0.99 | S. cerevisiae deletion strains, locus YKR001C, strain vps1, stronger effect = lower value 0.997 | S. cerevisiae deletion strains, locus YKR026C, strain gcn3, stronger effect = lower value 0.991 | S. cerevisiae deletion strains, locus YKR091W, strain srl3, stronger effect = lower value 0.979 | S. cerevisiae deletion strains, locus YLL001W, strain dnm1, stronger effect = lower value 0.989 | S. cerevisiae deletion strains, locus YLL026W, stronger effect = lower value 0.995 | S. cerevisiae deletion strains, locus YLL041C, strain sdh2, stronger effect = lower value 0.987 | S. cerevisiae deletion strains, locus YLR027C, strain aat2, stronger effect = lower value 0.992 | S. cerevisiae deletion strains, locus YLR039C, strain RIC1, stronger effect = lower value 0.98 | S. cerevisiae deletion strains, locus YLR058C, strain SHM2, stronger effect = lower value 0.992 | S. cerevisiae deletion strains, locus YLR102C, strain apc9, stronger effect = lower value 0.988 | S. cerevisiae deletion strains, locus YLR113W, strain HOG1, stronger effect = lower value 0.967 | S. cerevisiae deletion strains, locus YLR221C, strain rsa3, stronger effect = lower value 1.02 | S. cerevisiae deletion strains, locus YLR258W, strain gsy2, stronger effect = lower value 0.991 | S. cerevisiae deletion strains, locus YLR262C, strain YPT6 (second series), stronger effect = lower value 1.01 | S. cerevisiae deletion strains, locus YLR262C, strain YPT6, stronger effect = lower value 0.983 | S. cerevisiae deletion strains, locus YLR268W, strain sec22, stronger effect = lower value 0.937 | S. cerevisiae deletion strains, locus YLR320W, strain mms22, stronger effect = lower value 0.998 | S. cerevisiae deletion strains, locus YLR330W, strain CHS5, stronger effect = lower value 0.986 | S. cerevisiae deletion strains, locus YLR342W, strain FKS1 (second series), stronger effect = lower value 1.11 | S. cerevisiae deletion strains, locus YLR342W, strain FKS1, stronger effect = lower value 0.984 | S. cerevisiae deletion strains, locus YLR357W, strain rsc2, stronger effect = lower value 0.976 | S. cerevisiae deletion strains, locus YLR370C, strain arc18, stronger effect = lower value 0.994 | S. cerevisiae deletion strains, locus YLR371W, strain rom2, stronger effect = lower value 0.977 | S. cerevisiae deletion strains, locus YLR384C, strain iki3, stronger effect = lower value 0.995 | S. cerevisiae deletion strains, locus YLR418C, strain cdc73, stronger effect = lower value 0.982 | S. cerevisiae deletion strains, locus YML016C, strain PPZ1, stronger effect = lower value 0.999 | S. cerevisiae deletion strains, locus YML032C, strain rad52, stronger effect = lower value 0.968 | S. cerevisiae deletion strains, locus YML120C, strain ndi1, stronger effect = lower value 1.01 | S. cerevisiae deletion strains, locus YML124C, strain tub3, stronger effect = lower value 0.986 | S. cerevisiae deletion strains, locus YMR058W, strain fet3, stronger effect = lower value 0.982 | S. cerevisiae deletion strains, locus YMR078C, strain ctf18, stronger effect = lower value 0.983 | S. cerevisiae deletion strains, locus YMR125W, strain sto1, stronger effect = lower value 0.977 | S. cerevisiae deletion strains, locus YMR129W, stronger effect = lower value 0.988 | S. cerevisiae deletion strains, locus YMR205C, strain PFK2, stronger effect = lower value 0.988 | S. cerevisiae deletion strains, locus YMR223W, strain ubp8, stronger effect = lower value 1.01 | S. cerevisiae deletion strains, locus YMR231W, strain pep5, stronger effect = lower value 0.979 | S. cerevisiae deletion strains, locus YMR263W, strain SAP30, stronger effect = lower value 0.989 | S. cerevisiae deletion strains, locus YMR307W, strain GAS1, stronger effect = lower value 1.09 | S. cerevisiae deletion strains, locus YNL067W, strain RPL9B, stronger effect = lower value 0.977 | S. cerevisiae deletion strains, locus YNL071W, strain lat1, stronger effect = lower value 0.988 | S. cerevisiae deletion strains, locus YNL128W, strain TEP1, stronger effect = lower value 0.982 | S. cerevisiae deletion strains, locus YNL153C, strain GIM3, stronger effect = lower value 0.991 | S. cerevisiae deletion strains, locus YNL183C, strain NPR1, stronger effect = lower value 0.951 | S. cerevisiae deletion strains, locus YNL209W, strain ssb2, stronger effect = lower value 0.995 | S. cerevisiae deletion strains, locus YNL233W, strain BNI4, stronger effect = lower value 0.985 | S. cerevisiae deletion strains, locus YNL248C, strain rpa49, stronger effect = lower value 0.982 | S. cerevisiae deletion strains, locus YNL250W, strain rad50, stronger effect = lower value 0.986 | S. cerevisiae deletion strains, locus YNL271C, strain bni1, stronger effect = lower value 0.983 | S. cerevisiae deletion strains, locus YNL298W, strain CLA4, stronger effect = lower value 0.985 | S. cerevisiae deletion strains, locus YNL307C, strain MCK1, stronger effect = lower value 0.992 | S. cerevisiae deletion strains, locus YNL322C, strain KRE1 (second series), stronger effect = lower value 0.975 | S. cerevisiae deletion strains, locus YNL322C, strain KRE1, stronger effect = lower value 0.992 | S. cerevisiae deletion strains, locus YNR049C, strain mso1, stronger effect = lower value 0.986 | S. cerevisiae deletion strains, locus YNR052C, strain pop2, stronger effect = lower value 0.992 | S. cerevisiae deletion strains, locus YOL006C, strain TOP1, stronger effect = lower value 0.992 | S. cerevisiae deletion strains, locus YOL012C, strain htz1 1.51 | S. cerevisiae deletion strains, locus YOL147C, strain pex11, stronger effect = lower value 0.979 | S. cerevisiae deletion strains, locus YOR001W, strain rrp6, stronger effect = lower value 1.01 | S. cerevisiae deletion strains, locus YOR061W, strain CKA2, stronger effect = lower value 0.986 | S. cerevisiae deletion strains, locus YOR069W, strain VPS5, stronger effect = lower value 0.997 | S. cerevisiae deletion strains, locus YOR070C, strain gyp1, stronger effect = lower value 1 | S. cerevisiae deletion strains, locus YOR080W, strain dia2, stronger effect = lower value 0.985 | S. cerevisiae deletion strains, locus YOR083W, strain WHI5, stronger effect = lower value 0.991 | S. cerevisiae deletion strains, locus YOR106W, strain vam3, stronger effect = lower value 0.999 | S. cerevisiae deletion strains, locus YOR136W, strain idh2, stronger effect = lower value 1 | S. cerevisiae deletion strains, locus YOR144C, strain elg1, stronger effect = lower value 0.983 | S. cerevisiae deletion strains, locus YOR184W, strain ser1, stronger effect = lower value 0.982 | S. cerevisiae deletion strains, locus YOR231W, strain MKK1, stronger effect = lower value 0.983 | S. cerevisiae deletion strains, locus YOR265W, strain rbl2, stronger effect = lower value 1 | S. cerevisiae deletion strains, locus YOR270C, strain vph1, stronger effect = lower value 1 | S. cerevisiae deletion strains, locus YOR290C, strain snf2, stronger effect = lower value 0.982 | S. cerevisiae deletion strains, locus YOR316C, strain cot1, stronger effect = lower value 0.972 | S. cerevisiae deletion strains, locus YPL051W, strain arl3, stronger effect = lower value 0.994 | S. cerevisiae deletion strains, locus YPL055C, strain LGE1, stronger effect = lower value 0.997 | S. cerevisiae deletion strains, locus YPL078C, strain atp4, stronger effect = lower value 0.99 | S. cerevisiae deletion strains, locus YPL106C, strain sse1, stronger effect = lower value 0.967 | S. cerevisiae deletion strains, locus YPL240C, strain hsp82, stronger effect = lower value 0.999 | S. cerevisiae deletion strains, locus YPL241C, strain CIN2, stronger effect = lower value 0.989 | S. cerevisiae deletion strains, locus YPL256C, strain CLN2, stronger effect = lower value 0.978 | S. cerevisiae deletion strains, locus YPR119W, strain clb2, stronger effect = lower value 0.974 | S. cerevisiae deletion strains, locus YPR141C, strain kar3, stronger effect = lower value 0.981 | S. cerevisiae deletion strains, locus YPR163C, strain tif3, stronger effect = lower value 0.977 | S. cerevisiae deletion strains, locus YPR167C, strain met16, stronger effect = lower value 0.979 | S. cerevisiae deletion strains, strain wtn01, stronger effect = lower value 0.98 | S. cerevisiae strains, strain wild type, stronger effect = lower value 1

Reference: PubChem BioAssay AID1159580 (chemical genetic matrix, 2015)
